Results published in PubChem BioAssay.

Key:
[1] = system: Botulinum neurotoxin type F light chain protease (Clostridium botulinum); assay: Botulinum neurotoxin type F light chain protease inhibition, multiplex microsphere flow cytometry, validation set (AID 588459); settings: multiplex microsphere protease substrate cleavage assay, at 10 µM, hits give high values
[2] = molecular target: Botulinum neurotoxin type A (Clostridium botulinum) (UniProt P0DPI0); assay: BoNT/A light chain protease inhibitors, biochemical, multiplex microsphere flow cytometry, validation set (AID 588460); settings: at 10 µM, hits give high values
[3] = molecular target: Lethal factor (Bacillus anthracis) (UniProt P15917); assay: Lethal factor protease inhibitors, Bacillus anthracis, multiplex microsphere cleavage assay, validation set (AID 588461); settings: flow cytometry, at 10 µM, hits give high values

Measured: inhibition

C=CCN1C(=O)c2oc3ccccc3c(=O)c2C1c1ccc(O)c(OC)c1 (stereo not given)
inactive: [1] -1.5% | [2] -0.6% | [3] 1.1%

CCCCOc1ccc(CC(=O)NO)cc1
inactive: [1] -1.6% | [2] -0.2% | [3] 0.6%

CCOC(=O)C1=C[C@]2(CC)CCCN3CCc4c(n1c1ccccc41)[C@@H]32
inactive: [1] 1.3% | [2] -0.9% | [3] -7.9%

CCCCCC(=O)O[C@]1(C(C)=O)CC[C@H]2[C@@H]3CCC4=CC(=O)CC[C@]4(C)[C@H]3CC[C@@]21C
inactive: [1] 1.9% | [2] 1.3% | [3] -1.6%

CCOC(=O)Cn1c(C)cc(=O)c2ccccc21
inactive: [1] 6.3% | [2] 1.7% | [3] 9.6%

COCC(C)NC(=O)c1ccc(CN2CCc3ccccc3C2)cc1 (stereo not given)
inactive: [1] 5.2% | [2] 0% | [3] -7.8%

COc1ccc2oc(=O)c(C(=O)Nc3ccccc3-c3ccccc3)cc2c1
inactive: [1] 3.1% | [2] 0.3% | [3] -1.6%

CCOC(=O)c1cc2c(nc1N)CC(C)(CC)OC2 (stereo not given)
inactive: [1] 3.5% | [2] 1% | [3] -2.4%

CC1(C)CC(CNCCC(c2ccc(F)cc2)c2ccco2)CCO1 (stereo not given)
inactive: [1] 0.9% | [2] -1.4% | [3] 3.4%

CC[n+]1c(C)sc2cc(C)ccc21
inactive: [1] 3.6% | [2] 1.9% | [3] -1.6%

COc1cc(/C=C/C(=O)CC(=O)/C=C/c2ccc(O)c(OC)c2)ccc1O
inactive: [1] 12.2% | [2] 9.5% | [3] -0.9%

CC(C)(C)C(=O)NCCCNc1ccc([N+](=O)[O-])cc1
inactive: [1] -0.6% | [2] -0.3% | [3] 3.3%

C=C(CC)C(=O)c1ccc(OCC(=O)O)c(Cl)c1Cl
inactive: [1] -6.2% | [2] -2.2% | [3] -10.3%

c1ccc(Nc2ccccn2)nc1
inactive: [1] 2.3% | [2] -2.1% | [3] -4.7%

CCCCOn1c(C)c(C(C)=O)c2c3no[n+]([O-])c3ccc21
inactive: [1] 1.9% | [2] 0.2% | [3] -1.9%

Cc1cccc(N2C(=O)C3C(c4ccccc4)OC4(C(=O)c5ccccc5C4=O)C3C2=O)c1 (stereo not given)
inactive: [1] 4.6% | [2] 1% | [3] -3.5%

COc1cccc(CN2CCN(C(=O)c3ccc(-c4ccccc4)cc3)CC2)c1
inactive: [1] 3.8% | [2] -0.4% | [3] -3.1%

O=C(CCCN1CCC(O)(c2ccc(Cl)cc2)CC1)c1ccc(F)cc1
inactive: [1] -3.5% | [2] 1.1% | [3] 3.7%

OC(CCCN1CCC(O)(c2ccc(Cl)cc2)CC1)c1ccc(F)cc1 (stereo not given)
inactive: [1] -1.7% | [2] 1.7% | [3] -4.8%

O=C(Nc1ccc(Cl)cn1)Nc1ccccc1Cl
inactive: [1] 2.9% | [2] 0.2% | [3] -4.9%

Cc1ccccc1N1C(N)=NC(N)=NC1(C)C
inactive: [1] -1.5% | [2] -0.8% | [3] 6.8%

CC(C)COC(=O)C1C(=O)CC(C)(O)C(C(=O)OCC(C)C)C1c1cccnc1 (stereo not given)
inactive: [1] 2.5% | [2] 0.6% | [3] 3.5%

COc1cccc(N2C(=O)[C@H]3C(C(=O)c4cnccn4)=NN[C@H]3C2=O)c1
inactive: [1] 3% | [2] -0.2% | [3] 4.8%

CCC(=O)Oc1ccc(/C(CC)=C(\CC)c2ccc(OC(=O)CC)cc2)cc1
inactive: [1] -2% | [2] 0.1% | [3] -0.2%

COc1cc2c(cc1OC)CN(Cc1ccc(C)s1)CC2
inactive: [1] 2.4% | [2] 0.7% | [3] -1.2%

CC(=O)Nc1cc(O)cc(O)c1
inactive: [1] 6.1% | [2] 0.1% | [3] -1.2%

COc1cc(C(=S)N(C)C)ccc1O
inactive: [1] -3.2% | [2] -0.9% | [3] -2%

COc1cc2c(cc1O)CC[C@@H]1[C@@H]2CC[C@]2(C)[C@@H](O)CC[C@@H]12
inactive: [1] -2.1% | [2] -2.2% | [3] -2.9%

CCOc1ccc(C(=O)NC(C)C2COc3ccccc3O2)cc1 (stereo not given)
inactive: [1] -6.8% | [2] -0.6% | [3] -4.7%

Cc1ccc(C2CC(c3cccs3)=NN2C(=O)c2ccco2)o1 (stereo not given)
inactive: [1] -0.5% | [2] -0.5% | [3] 1.3%

COc1ccc(-c2cc(=O)oc3cc(OC(C)C(=O)O)ccc23)cc1 (stereo not given)
inactive: [1] 0.9% | [2] 2% | [3] 9.7%

COc1cc2c(cc1OC)CN(C(=O)c1ccc(S(=O)(=O)N(C)c3ccccc3)cc1)CC2
inactive: [1] 0.9% | [2] 0.6% | [3] 3.4%

CN(C)CCCNc1ncnc2c1cnn2-c1ccccc1
inactive: [1] 0.3% | [2] -0.3% | [3] -4%

O=C1Nc2ccc3sc4ccccc4c3c2C1=O
inactive: [1] -1.1% | [2] -0.8% | [3] 1.4%

COc1cc(NC(=S)NN2CCN(C)CC2)cc(OC)c1OC
inactive: [1] 5.5% | [2] -0.6% | [3] -5.6%

CN(C)CCN(Cc1cccs1)c1ccccn1
inactive: [1] 2.5% | [2] -0.3% | [3] -1.6%

COc1ccc(C(=O)CCN2CCc3cc(OC)c(OC)cc3C2)cc1
inactive: [1] -2.2% | [2] -0.3% | [3] -2.9%

COc1cccc(OCC(O)CO)c1 (stereo not given)
inactive: [1] -1.4% | [2] -1.1% | [3] -9.1%

COc1ccc(NC2=C(Cl)C(=O)N(c3ccccc3)C2=O)c(OC)c1
inactive: [1] 3.7% | [2] 1% | [3] -0.3%

Cc1ccc2c(ccc(=S)n2C)c1
inactive: [1] 1.7% | [2] 0.8% | [3] 7.4%

CC12CN3CC(C)(CN(C1)C3c1ccc(Cl)cc1Cl)C2=O (stereo not given)
inactive: [1] -0.6% | [2] 0.5% | [3] 0.1%

Cn1c(=O)c2c(nc(SCCN3CCCCC3)n2C)n(C)c1=O
inactive: [1] -1.4% | [2] 0.2% | [3] -4.6%

OC12CCCCC1C(c1ccc3c(c1)OCO3)N(Cc1cccc(F)c1)CC2 (stereo not given)
inactive: [1] -0.1% | [2] -1.3% | [3] -2.8%

CN(C)CCC(c1ccccc1)c1ccccn1 (stereo not given)
inactive: [1] -2.8% | [2] -0.2% | [3] 2.6%

COc1cccc(C2CC(=O)C3=C(C2)Nc2ccccc2N(C(=O)CCC(=O)O)C3c2ccc(F)cc2)c1 (stereo not given)
inactive: [1] 1.3% | [2] 0.4% | [3] 5.1%

CC(=O)N[C@@H](CS)C(=O)O
inactive: [1] 5.5% | [2] -0.8% | [3] 2.4%

O=C1OC(c2ccccc2)=C/C1=C/c1cccs1
inactive: [1] 6.4% | [2] 1.5% | [3] 0.7%

C[N+](C)(C)CCOP(=O)(O)OP(=O)([O-])OC[C@H]1O[C@@H](n2ccc(N)nc2=O)[C@H](O)[C@@H]1O
inactive: [1] 6% | [2] 0.6% | [3] 8.1%

O=c1nc2n(c3c1oc1ccccc13)Cc1ccccc1-2
inactive: [1] 2.1% | [2] 0% | [3] -4.3%

CN1C(C(=O)Nc2ccccn2)=C(O)c2ccccc2S1(=O)=O
inactive: [1] 1.9% | [2] 1.5% | [3] 10%

CC(C)(CO)CNC(=O)CC1C(=O)NCCN1CC(c1ccccc1)c1ccccc1 (stereo not given)
inactive: [1] 0.8% | [2] -0.4% | [3] 0.3%

CC(C)(C)N1NC2(CCCCC2)NC1=S
inactive: [1] 4.9% | [2] -1.4% | [3] -1.4%

O=C(O)Cc1ccc(-c2ccccc2)cc1
inactive: [1] 0.5% | [2] -1.2% | [3] 0.5%

CCCc1cc(=O)[nH]c(=S)[nH]1
inactive: [1] -2.4% | [2] 1.4% | [3] 1.8%

COc1ccccc1NC(=O)C12CCC(C)(C(=O)C1)C2(C)C (stereo not given)
inactive: [1] -1% | [2] 0.8% | [3] 0.3%

CCc1cc(=O)oc2cc(OCc3nn[nH]n3)ccc12
inactive: [1] -0.5% | [2] -1.3% | [3] 1.9%

O=C1C(O)CC2c3ccccc3CC3(CCCC3)N12 (stereo not given)
inactive: [1] 2% | [2] -1.5% | [3] -6%

CC(=O)[C@@]1(O)CC[C@H]2[C@@H]3CCC4=CC(=O)CC[C@]4(C)[C@H]3[C@@H](O)C[C@@]21C
inactive: [1] 2.3% | [2] -1.1% | [3] 1.8%

O=C(CC1SC(=O)NC1=O)Nc1ccc(Cl)cc1 (stereo not given)
inactive: [1] -1.9% | [2] 0.8% | [3] -0.5%

COc1ccc(NC(=O)CC2C(=O)N(C)C(=S)N2Cc2ccncc2)cc1 (stereo not given)
inactive: [1] -2.7% | [2] -1.6% | [3] -9.6%

O=C(NCC1CCCO1)c1ccc(OC2CCN(C(=O)C3CC3)CC2)cc1 (stereo not given)
inactive: [1] 0.8% | [2] 0.5% | [3] -2.8%

O=c1c2ccccc2nc2n1CCCN2
inactive: [1] -4.6% | [2] -2.9% | [3] -7.9%

O=C(O)[C@@H](O)c1ccccc1
inactive: [1] -0.3% | [2] 0% | [3] -3.5%

Nc1cccc2nc3ccccc3cc12
inactive: [1] 4% | [2] 2.3% | [3] 1.2%

CC(=O)c1cc2c(cc1NC(=O)c1ccco1)OCCO2
inactive: [1] -1.7% | [2] -1.3% | [3] -1.9%
